In the supplement of paper PMC12669032:
Unmarked numbers belong to inactive results.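 The calls were made as follows: active = AUC reduced over 20% with Padj below 0.05 in at least 2 of 3 replicates; inactive = otherwise.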

Experiments:
Assay in all cases: growth AUC relative to DMSO control (median of replicates) (fraction); higher = more growth (less inhibition), active = hit call of the paper
Conditions in all cases: 20 µM; 24 h
Akkermansia muciniphila = test system: Akkermansia muciniphila
Method in brief: (§1)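 Gut bacterial monocultures were grown anaerobically at 37 °C in mGAM from a starting OD600 of 0.05 with 20 µM compound (1% DMSO), in round-bottom 96-well plates under pierced gas-permeable seals, and OD600 was read hourly for 24 h. With the minimum OD set to 0, area under the growth curve was normalised to the plate median of solvent-only wells, or to row and column medians on the industrial chemical plate. Each value is the median of three biological replicates grown on separate days.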

Bacteroides caccae = test system: Bacteroides caccae
Method in brief: as §1

Bacteroides clarus = test system: Bacteroides clarus
Method in brief: as §1

Bacteroides dorei = test system: Bacteroides dorei
Method in brief: as §1

Bacteroides stercoris = test system: Bacteroides stercoris
Method in brief: as §1

[1] = test system: Bacteroides thetaiotaomicron
Method in brief: as §1

Bacteroides uniformis = test system: Bacteroides uniformis
Method in brief: as §1

[2] = test system: Bifidobacterium longum subsp. longum
Method in brief: as §1

Clostridium difficile = test system: Clostridium difficile
Method in brief: as §1

Collinsella aerofaciens = test system: Collinsella aerofaciens
Method in brief: as §1

Coprococcus comes = test system: Coprococcus comes
Method in brief: as §1

Escherichia coli ED1a = test system: Escherichia coli ED1a
Method in brief: as §1

Escherichia coli IAI1 = test system: Escherichia coli IAI1
Method in brief: as §1

Eubacterium rectale = test system: Eubacterium rectale
Method in brief: as §1

[3] = test system: Fusobacterium nucleatum subsp. animalis
Method in brief: as §1

Lactobacillus gasseri = test system: Lactobacillus gasseri
Method in brief: as §1

Lactobacillus paracasei = test system: Lactobacillus paracasei
Method in brief: as §1

Odoribacter splanchnicus = test system: Odoribacter splanchnicus
Method in brief: as §1

[4] = test system: Parabacteroides distasonis
Method in brief: as §1

Parabacteroides merdae = test system: Parabacteroides merdae
Method in brief: as §1

Row | Compound | growth AUC (Akkermansia muciniphila) | growth AUC (Bacteroides caccae) | growth AUC (Bacteroides clarus) | growth AUC (Bacteroides dorei) | growth AUC (Bacteroides stercoris) | growth AUC [1] | growth AUC (Bacteroides uniformis) | growth AUC [2] | growth AUC (Clostridium difficile) | growth AUC (Collinsella aerofaciens) | growth AUC (Coprococcus comes) | growth AUC (Escherichia coli ED1a) | growth AUC (Escherichia coli IAI1) | growth AUC (Eubacterium rectale) | growth AUC [3] | growth AUC (Lactobacillus gasseri) | growth AUC (Lactobacillus paracasei) | growth AUC (Odoribacter splanchnicus) | growth AUC [4] | growth AUC (Parabacteroides merdae)
1 | Cc1cc(Cl)ccc1OC(C)C(=O)O (stereo not given) | 0.902 | 1.02 | 0.996 | 1 | 1.01 | 1.01 | 1 | 0.88 | 1.03 | 1.01 | 0.984 | 1.01 | 1.02 | 0.978 | 0.945 | 1.12 | 0.945 | 0.942 | 0.966 | 1.02
2 | N#Cc1c[nH]cc1-c1cccc2c1OC(F)(F)O2 | 0.837 | 0.959 | 0.918 | 0.953 | 0.85 | 0.953 | 0.999 | 0.91 | 0.978 | 0.992 | 1.05 | 0.969 | 0.978 | 0.857 | 0.888 | 0.866 | 0.908 | 0.985 | 0.759 (active) | 0.88
3 | CC1=NNC(=O)N(/N=C/c2cccnc2)C1 | 0.995 | 1.01 | 0.98 | 1.04 | 1.01 | 1.02 | 1.04 | 0.993 | 1.07 | 1.1 | 1.02 | 0.993 | 0.991 | 1 | 1.02 | 1.01 | 0.988 | 1.03 | 1.01 | 0.996
4 | C[Si](Cn1cncn1)(c1ccc(F)cc1)c1ccc(F)cc1 | 0.895 | 0.891 | 0.907 | 0.854 | 0.952 | 0.895 | 0.913 | 0.923 | 1 | 0.931 | 0.412 (active) | 0.982 | 0.946 | 0.504 (active) | 0.9 | 1.04 | 0.925 | 0.925 | 0.915 | 0.964
5 | CCCSP(=S)(OCC)Oc1ccc(Cl)cc1Cl (stereo not given) | 1.06 | 0.796 | 1.05 | 0.98 | 1.41 | 0.961 | 1.01 | 1.07 | 1.05 | 0.965 | 1 | 1.05 | 1.01 | 1.04 | 1.11 | 1.01 | 0.984 | 0.778 | 0.984 | 1.01
6 | CCOC(=O)c1ccccc1S(=O)(=O)NC(=O)Nc1nc(Cl)cc(OC)n1 | 1.1 | 0.991 | 1.03 | 0.933 | 0.97 | 1.01 | 0.962 | 1.4 | 1.03 | 0.993 | 0.988 | 1.03 | 1.02 | 1.05 | 1.07 | 0.969 | 1.05 | 1.1 | 1.07 | 1.04
7 | CNC(=S)S | 1.07 | 1.01 | 1.04 | 0.996 | 1.08 | 1.02 | 1 | 1.37 | 0.999 | 0.996 | 1.03 | 1.02 | 1.02 | 1.03 | 1.08 | 1.02 | 1.1 | 1.05 | 1.03 | 1.05
8 | N#Cc1nn(-c2c(Cl)cc(C(F)(F)F)cc2Cl)c(N)c1C(F)(F)F | 1.08 | 0.898 | 0.741 (active) | 0.773 | 0.626 | 1.01 | 0.97 | 0.858 | 0.609 (active) | 0.967 | 0.885 | 0.986 | 0.978 | 1.01 | 0.842 | 0.801 | 0.927 | 0.696 | 0.791 (active) | 0.834
9 | COP(=S)(OC)Oc1ccc(S(C)=O)c(C)c1 (stereo not given) | 0.88 | 1.02 | 1.01 | 1.03 | 1.16 | 0.962 | 1.03 | 1.02 | 1.01 | 1.03 | 1.04 | 0.975 | 1.04 | 1.06 | 1.02 | 1.02 | 1.01 | 0.979 | 1.03 | 0.988
10 | c1cc2c3c(cccc3c1)CC2 | 0.966 | 1 | 1 | 1.01 | 0.991 | 0.999 | 0.994 | 0.961 | 0.993 | 0.995 | 1 | 1.01 | 1.01 | 1.05 | 1.07 | 1.05 | 1.01 | 1.01 | 1.01 | 0.995
11 | O=C(O)c1ccc(Cl)nc1 | 0.953 | 0.985 | 1.02 | 0.985 | 1.08 | 1.01 | 1.04 | 0.902 | 1.03 | 0.999 | 0.946 | 1.01 | 0.967 | 1.05 | 1.1 | 1.15 | 0.974 | 0.968 | 1.02 | 1.01
12 | O=[N+]([O-])c1ccc(Oc2ccc(Cl)cc2Cl)cc1 | 1.09 | 0.959 | 0.971 | 0.973 | 1.09 | 0.99 | 0.931 | 0.972 | 0.97 | 0.998 | 0.988 | 0.99 | 0.983 | 1.07 | 1 | 0.789 | 0.976 | 0.946 | 0.655 (active) | 0.967
13 | Nc1nc(N)nc(NC2CC2)n1 | 0.99 | 0.989 | 1.02 | 1.01 | 1.04 | 1 | 0.991 | 1.01 | 1.02 | 0.999 | 1 | 0.982 | 0.986 | 1.04 | 1.04 | 0.877 | 0.959 | 1.04 | 1.03 | 1
14 | Clc1ccc(Cl)c(Cl)c1 | 1.04 | 0.88 | 1.04 | 1.01 | 1.24 | 1.02 | 0.953 | 0.957 | 0.941 | 0.969 | 0.919 | 0.996 | 0.974 | 1.1 | 1.11 | 0.86 | 0.943 | 0.983 | 0.95 | 1.02
15 | CNC(=O)Oc1cc(C)c(S(C)=O)c(C)c1 (stereo not given) | 0.977 | 0.949 | 0.999 | 1 | 1.13 | 0.978 | 1.02 | 1.04 | 0.968 | 1.05 | 0.997 | 1.01 | 0.97 | 0.884 | 1.09 | 0.963 | 0.952 | 0.996 | 1 | 1.05
16 | COc1nc(NC(C)C)nc(NC(C)C)n1 | 1.01 | 1.04 | 0.993 | 0.994 | 0.979 | 1.02 | 1.02 | 1.02 | 0.98 | 0.995 | 1.01 | 1.01 | 1.02 | 0.97 | 0.885 | 0.984 | 1.01 | 1.03 | 1.03 | 1.02
17 | OC(Cn1cncn1)(c1ccc(F)cc1)c1ccccc1F (stereo not given) | 0.876 | 0.976 | 0.971 | 0.988 | 1 | 0.98 | 0.999 | 1.21 | 1 | 0.985 | 0.975 | 1.04 | 0.98 | 0.958 | 1.02 | 0.962 | 0.909 | 0.979 | 1.01 | 0.995
